# Screens as filed in PubChem BioAssay.
# ERK AVP block = vasopressin-driven ERK pathway inhibition; HEK293-V1b, vasopressin-stimulated pERK AlphaScreen; Potency, µM (top dose mostly 57.5 µM), for inactives: at the top dose activity, negative = inhibition, usual class: inhibitors; actives 0.99% (n = 72,000); also: nearly all actives have a fitted effect of over 55% in size
#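 Overnight-seeded V1b-HEK293 cells in 1% FBS got compound, then vasopressin (25 nM final, 5 min, 37C), then lysis buffer. AlphaScreen detection of phospho-ERK; activity normalized to basal and full-stimulation controls.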
# Luciferase inh = blocks Photinus pyralis firefly luciferase activity. purified firefly luciferase, luminescence, 8 min. Potency, µM (titrated, usually from 57.1 µM), without a hit: at the highest dose activity change, negative = inhibition, most hits filed as inhibitors. P08659. actives 2.2% (n = 72,000); also: nearly all actives have a fitted effect of over 40% in size
#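 Substrate buffer containing 10 uM ATP (pH 7.2 imidazole, Mg2+, KCl, detergent, BSA) is dispensed, compound pinned in, then luciferase/luciferin detector mix added. After 8 min at ambient temperature, light output is measured.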
# HADH2 inh = blocks human hydroxyacyl-CoA dehydrogenase type II. Q99714. recombinant HADH2, NADH fluorescence, beta-hydroxybutyryl-CoA. Potency, µM (titrated, usually from 57.1 µM), for the others: at the top dose activity change, negative = inhibition, most hits filed as inhibitors. actives 3.4% (n = 73,000); also: nearly all actives have a fitted effect of over 60% in size
# Target sequence (Q99714 whole entry, looked up, one chain of several): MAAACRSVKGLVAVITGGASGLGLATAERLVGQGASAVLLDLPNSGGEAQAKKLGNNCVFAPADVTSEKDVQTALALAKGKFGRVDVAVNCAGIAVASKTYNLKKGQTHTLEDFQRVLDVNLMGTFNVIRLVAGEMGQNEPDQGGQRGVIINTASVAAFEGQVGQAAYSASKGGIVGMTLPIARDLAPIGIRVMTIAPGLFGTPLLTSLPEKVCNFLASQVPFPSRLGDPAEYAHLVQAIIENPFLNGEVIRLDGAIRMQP
#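 Buffer 100 mM Tris-HCl pH 9.0/0.01% Tween-20; HADH2 20 nM; NAD+ 1 mM; beta-hydroxybutyryl-CoA 90 uM (all final). 15 min cpd preincubation, RT.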
# 15-hLO inh = blocks human 15-lipoxygenase activity. Potency, µM (top dose mostly 57.1 µM), inactives show at the highest dose activity change, negative = inhibition, hits mostly inhibitors. purified 15hLO-1, xylenol orange hydroperoxide absorbance. AID 887. actives 1.4% (n = 74,000); also: nearly all actives have a fitted effect of over 55% in size
#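 Quantitative HTS in 25 mM Hepes pH 7.5 containing 0.01% Triton X-100: human 15hLO-1 at 40 nM, arachidonic acid at 50 uM, 6 min turnover. Product quantified via ferrous oxidation/xylenol orange, 573:405 nm absorbance ratio.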
# HSD17B inhib = blocks hydroxysteroid 17-beta dehydrogenase activity; Q99714; recombinant HSD17B10, NADH fluorescence kinetic; Potency, µM (titrated, usually from 57.1 µM), for the others: top-dose activity change, negative = inhibition, usual class: inhibitors; actives 7.6% (n = 75,000);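 also: the protocol describes HADH2 (HSD17B10) and not the HSD17B4 of the title; nearly all actives have a fitted effect of over 70% in size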
#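 20 nM HADH2, pH 9.0 Tris/Tween; cpd preinc 15 min RT; start w/ 1 mM NAD+ + 90 uM b-hydroxybutyryl-CoA; kinetic fluor ex360/em450 q30s x 4 min; delta last-first.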
# Bst PK mod = modulators of Bacillus stearothermophilus pyruvate kinase; Potency, µM; purified pyruvate kinase, luminescence ATP production; ribose 5-phosphate activator present at AC10; actives 1.2% (n = 51,000); in the data active = potency below about 11 µM; inconclusive = mostly about 12 µM to 25 µM;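 the screen sought inhibitors and activators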;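 also: scaled between full activation by ribose 5 phosphate and full inhibition by luteolin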
# The depositor's hits bear a star; i = inactive; ? = inconclusive; / = no result shown; [ ] = dose if it differs, or a comment. Most compounds without a hit are left out; they make up all but 11% or so of the library. Unless noted, calls follow the shape of the dose curve; as a rule, active = well fitted curve in the direction sought with a large enough effect; inconclusive = small, poorly fitted or top-dose-only effect, or another doubt; inactive = no such curve, though single readings can be large; an effect the other way counts as inactive or inconclusive. Unless noted, % is scaled to controls: 0 for no effect and ±100 for the full control effect; potency is read from the fitted curve at half-maximal effect.
SMILES,ERK AVP block,Luciferase inh,HADH2 inh,15-hLO inh,HSD17B inhib,Bst PK mod
O=C(Nc1nc(-c2cccs2)cs1)c1ccc(Cl)s1,/,-15%,1%,?,-18%,/
C=C(C)CC1Nc2ccccc2NC1CC(=C)C (configuration not stated),-21%,0%,-8%,20µM*,-4%,>57
Cc1cccc(N2C(=O)C3C4C=CC(C4)C3C2=O)c1 (configuration not stated),7%,3%,-3%,-2%,7%,>57
C[C@@H]1/C=C\CC(=O)OC[C@H](C)C(=O)N2CCC[C@@H]2C(=O)OC1,8%[11.5 µM],0%[11.4 µM],-7%[11.4 µM],5%[11.4 µM],3%[11.4 µM],/
CCCn1cnc2c(SCC(=O)O)nc(N)nc21,19%[11.5 µM],3%[11.4 µM],-2%[11.4 µM],-1%[11.4 µM],8%[11.4 µM],/
COc1ccc2c(c1)CCc1c-2n[nH]c1C(=O)O,5%,?,?,2%,32µM*,/
O=[N+]([O-])c1ccc(NN=C2c3ccccc3Cc3ccccc32)c([N+](=O)[O-])c1,-15%[11.5 µM],1%[11.4 µM],12%[11.4 µM],-6%[11.4 µM],?,/
CC(Oc1ccc2oc(-c3ccccc3)c(C(=O)O)c2c1)C(=O)O (configuration not stated),-3%,1%,?,12%,25µM*,/
S[C@@H]1CCCN(Cc2ccccc2)C1,-4%[11.5 µM],0%[11.4 µM],-6%[11.4 µM],0%[11.4 µM],-4%[11.4 µM],/
CCSc1nnc(-c2ccc(S(=O)(=O)N3CCCC3)cc2)n1C,2%,-3%,-25%,0%,32µM*,>57
Cc1ccccc1NC(=O)c1nc[nH]c1C(=O)NCc1ccccc1,25µM*,2%,3%,23%,279%,>57
Cc1cn2nc(N)c3ccccc3c2n1,-21%,-3%,55%,10%,25µM*,8.8*
CC(=O)S[C@@H]1CC2=CC(=O)CC[C@@]2(C)[C@H]2CC[C@]3(C)[C@H](CC[C@@]34CCC(=O)O4)[C@H]12,19%,2%,-13%,-6%,-7%,/
COc1ccc(CNc2cc(-c3cccnc3)ncn2)c(OC)c1,-23%,1%[2.29 µM],16%,2%,8%,/
C=CC[C@@H]1C=C[C@H](O/N=C(\C)CCN2CCc3nc(-c4ccccc4)c(-c4ccccc4)cc3C2)[C@H](CO)O1,6%[11.5 µM],1%[11.4 µM],16%[11.4 µM],7%[11.4 µM],0%[11.4 µM],/
Cc1ccc(S(=O)(=O)Nc2ccc(O)c(C(=O)O)c2)c(C)c1,/,/,-22%,-4%,-16%,/
C[C@H](CCC(=O)O)[C@H]1CC[C@]2(C)[C@@H]3C(=O)C[C@H]4C(C)(C)[C@@H](O)CC[C@]4(C)[C@H]3C(=O)C[C@@]12C,2%[11.5 µM],2%[11.4 µM],-3%[11.4 µM],1%[11.4 µM],1%[11.4 µM],/
O=c1c(-c2ccc(F)cc2)nc2cnc(Oc3ccccc3)nc2n1Cc1cccs1,-33%,2%[11.4 µM],-4%,7%,25µM*,/
COCc1cc(C)n(CC(=O)Nc2ccccc2OC)c(=O)c1C#N,-14%,0%,4%,6%,25µM*,>57
NCCOC[C@H](N)C(=O)O,8%[11.5 µM],0%[11.4 µM],-5%[11.4 µM],-6%[11.4 µM],6%[11.4 µM],/
O=C(Nc1cccc(F)c1)c1ccc2c(c1)OCO2,-5%,?,13%,-3%,15%,/
CCOC(=O)Nc1ccc2c(CN3C(=O)NC4(CCCC4)C3=O)cc(=O)oc2c1,-18%,-3%,32µM*,7%,25µM*,>57
Cc1ccc(-c2nn3c(C)nnc3s2)cc1NC(=O)c1cccnc1,14%[11.5 µM],5%,0%,4%,9%,/
COc1ccc(-c2nc3c(=O)n(C)c(=O)[nH]c3n2CCc2ccccc2)cc1,-9%,-1%,i,3%,25µM*,>57
CC(C)NC(=O)N1CC[C@@]2(CCCN(S(=O)(=O)c3ccccc3)C2)C1,-9%,-2%[11.4 µM],5%,1%,2%,/
SMILES,ERK AVP block,Luciferase inh,HADH2 inh,15-hLO inh,HSD17B inhib,Bst PK mod
O=C(COC(=O)c1ccccc1)NCc1ccco1,0%,2%,7%,-26%,-23%,>57
CCNc1ncc2nc(-c3ccc(OC)cc3)c(=O)n(CCOC)c2n1,-3%,0%[11.4 µM],12%,-4%,16µM*,/
CCOC(=O)C(CCc1ccccc1)NC(C)C(=O)N1C(C(=O)O)CC2CCCC21 (configuration not stated),8%,/,/,3.2µM*,8%,/
S=c1[nH]c2ccccc2s1,14%,/,-3%,?,-26%,/
CC[n+]1ccc(C)c2cc(S(=O)C(F)(F)F)ccc21 (configuration not stated),-2%,2%,?,-3%,25µM*,>57
CN(C)Cc1ccccc1-c1cc(-n2ccnc2)ncn1,9%,1%[2.29 µM],?,13µM*,-5%,/
O=C(Nc1ccc2c(c1)OCO2)c1ccncc1,-10%,-5%,-3%,-14%,-6%,/
O=C(Nc1cccc(Cl)c1)c1ccc2c(=O)n3c(nc2c1)CCCCC3,-12%,13µM*,1%,?,-13%,?
CCOC(=O)N1CCN(C(=O)c2cn(CC(C)C)c(=O)c3c2c2ccccc2n3C)CC1,?,-2%,25µM*,-5%,25µM*,>57
O=c1c2ccccc2nc2sc3ccccc3n12,14%,-14%,-15%,0%,?,6.8*
COc1ccc(CCNC(=O)c2ccc3nc(-c4ccco4)c(-c4ccco4)nc3c2)cc1OC,20µM*,-9%,6.3µM*,7.9µM*,16µM*,>57
c1ccc(-c2noc(C3CCCCC3)n2)nc1,?,?,0%,-14%,-6%,/
CN1CCc2c(sc3c2C(=O)NC(c2ccc(-c4cccc(Cl)c4)o2)N3)C1 (configuration not stated),1%,-2%,25µM*,2.5µM*,?,/
C=C(C)C1CC=C(C)C(OC(C)=O)C1 (configuration not stated),8%,/,11%,47%,-6%,/
O=C1C2C3C=CC(C3)C2C(=O)N1c1cccc(-c2nc3ccccc3o2)c1 (configuration not stated),-20%,0%,?,2%,32µM*,/
Cc1oc(/N=C/c2c(O)ccc3ccccc23)c(C#N)c1C,-4%,1%,25µM*,?,?,/
